According to ChEMBL document CHEMBL1157539, “Thousands of chemical starting points for antimalarial lead identification” (Nature, 2010):

Experiments:
Format in all cases: functional
Plasmodium falciparum [1] = assay: GSK_TCMDC: Inhibition of Plasmodium falciparum 3D7 in whole red blood cells, using parasite LDH activity as an index of growth. Test compounds present at 2uM
Plasmodium falciparum [2] = assay: GSK_TCMDC: Inhibition of Plasmodium falciparum Dd2 in whole red blood cells, using parasite LDH activity as an index of growth. Test compounds present at 2uM
HepG2 = assay: GSK_TCMDC: Percent inhibition of human HepG2 cell line. Test compounds present at 10uM.

SMILES	Inhibition (Plasmodium falciparum [1]) [%]	Inhibition (Plasmodium falciparum [2]) [%]	Inhibition (HepG2) [%]
Cc1ccc(-c2cccc3c(NC(=O)Nc4ccc5nccc(N6CCN(C)CC6)c5c4)cccc23)cn1.Cl	90	89	6
Cn1cccc1CCNCc1ccc(-c2cccc(-c3nc4cc(F)ccc4[nH]3)c2)cc1.O=C(O)C(F)(F)F	93	43	0
O=C(c1cccc(Cl)c1)N1CCN(c2ccc([N+](=O)[O-])c(NC3CC3)c2)CC1	100	79	11
COc1cccc(NC(=O)[C@H](C(C)C)n2c(=O)[nH]c3ccccc3c2=O)c1	100	100	0
O=S(=O)(c1c(Cl)cc(Cl)cc1Cl)N1CCCCC(c2ccc(F)c(F)c2)=N1	87	65	5
O=S(=O)(Nc1cccc(CCN2CCC(N3CCCCC3)CC2)c1)c1cccc2cccnc12	98	17	0
COc1ccc(S(=O)(=O)NC2CCN(c3cc(C)nc(Nc4cccc(C#N)c4)n3)CC2)cc1.O=C(O)C(F)(F)F	88	55	9
CN(C)c1ccc(CN2CCC(NC(=O)c3ccc(-c4cccc(Cl)c4)s3)CC2)cc1.O=C(O)C(F)(F)F	93	44	65
C=CCc1cc(Cc2cnc(N)nc2N)c2ccc(C)nc2c1O	84	3	51
CCOC(=O)c1c(CN(CC)CC)n(-c2ccccc2)c2cc(Br)c(O)cc12	93	46	14
